First the molecules themselves.
T1: RBFOX1 RRM RbFoxmut (Fox-RRM*) (Homo sapiens, UniProt Q9NWB1 109-208, R118D;E147R;N151S;E152T)
T1 sequence: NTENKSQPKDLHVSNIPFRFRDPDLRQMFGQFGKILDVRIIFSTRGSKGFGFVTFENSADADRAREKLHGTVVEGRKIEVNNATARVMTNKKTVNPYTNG

B1: GAGCUUG (DNA:RNA)
RNA: GGGAGACCGGAAUUCAGAUUGUCCGAGCUUGUUAAAUCCCGUCGUAGCCACCA
DNA 1: CAATCTGAATTCCGGTCTCCC
DNA 2: TGGTGGCTACGACGGGATT
B2: UGUGGCA (DNA:RNA)
RNA: GGGAGACCGGAAUUCAGAUUGUCCUGUGGCAUUAAAUCCCGUCGUAGCCACCA
DNA 1: CAATCTGAATTCCGGTCTCCC
DNA 2: TGGTGGCTACGACGGGATT
B3: CUAUUUC (DNA:RNA)
RNA: B1 RNA with G25C, A26U, G27A, C28U, G31C
DNA 1: CAATCTGAATTCCGGTCTCCC
DNA 2: TGGTGGCTACGACGGGATT
B4: AGUCAAC (DNA:RNA)
RNA: B2 RNA with U25A, G28C, G29A, C30A, A31C
DNA 1: CAATCTGAATTCCGGTCTCCC
DNA 2: TGGTGGCTACGACGGGATT
B5: AAUGCAG (DNA:RNA)
RNA: B1 RNA with G25A, G27U, C28G, U29C, U30A
DNA 1: CAATCTGAATTCCGGTCTCCC
DNA 2: TGGTGGCTACGACGGGATT
B6: UCUUGCA (DNA:RNA)
RNA: B2 RNA with G26C, G28U
DNA 1: CAATCTGAATTCCGGTCTCCC
DNA 2: TGGTGGCTACGACGGGATT
B7: UUGCAUC (DNA:RNA)
RNA: B1 RNA with G25U, A26U, U29A, G31C
DNA 1: CAATCTGAATTCCGGTCTCCC
DNA 2: TGGTGGCTACGACGGGATT
B8: UUGCAGA (DNA:RNA)
RNA: B1 RNA with G25U, A26U, U29A, U30G, G31A
DNA 1: CAATCTGAATTCCGGTCTCCC
DNA 2: TGGTGGCTACGACGGGATT
B9: GCGUGCA (DNA:RNA)
RNA: B2 RNA with U25G, G26C, U27G, G28U
DNA 1: CAATCTGAATTCCGGTCTCCC
DNA 2: TGGTGGCTACGACGGGATT
B10: UUGCAUG (DNA:RNA)
RNA: B1 RNA with G25U, A26U, U29A
DNA 1: CAATCTGAATTCCGGTCTCCC
DNA 2: TGGTGGCTACGACGGGATT
B11: GUGCAUG (DNA:RNA)
RNA: B1 RNA with A26U, U29A
DNA 1: CAATCTGAATTCCGGTCTCCC
DNA 2: TGGTGGCTACGACGGGATT
B12: UUGCGUC (DNA:RNA)
RNA: B1 RNA with G25U, A26U, U29G, G31C
DNA 1: CAATCTGAATTCCGGTCTCCC
DNA 2: TGGTGGCTACGACGGGATT
B13: GUGCAUA (DNA:RNA)
RNA: B1 RNA with A26U, U29A, G31A
DNA 1: CAATCTGAATTCCGGTCTCCC
DNA 2: TGGTGGCTACGACGGGATT
B14: GUGCAUC (DNA:RNA)
RNA: B1 RNA with A26U, U29A, G31C
DNA 1: CAATCTGAATTCCGGTCTCCC
DNA 2: TGGTGGCTACGACGGGATT
B15: UUGCAUA (DNA:RNA)
RNA: B1 RNA with G25U, A26U, U29A, G31A
DNA 1: CAATCTGAATTCCGGTCTCCC
DNA 2: TGGTGGCTACGACGGGATT
B16: GUGCAGA (DNA:RNA)
RNA: B1 RNA with A26U, U29A, U30G, G31A
DNA 1: CAATCTGAATTCCGGTCTCCC
DNA 2: TGGTGGCTACGACGGGATT
B17: GUUCAUC (DNA:RNA)
RNA: B1 RNA with A26U, G27U, U29A, G31C
DNA 1: CAATCTGAATTCCGGTCTCCC
DNA 2: TGGTGGCTACGACGGGATT
B18: ACGUAGU (DNA:RNA)
RNA: B1 RNA with G25A, A26C, C28U, U29A, U30G, G31U
DNA 1: CAATCTGAATTCCGGTCTCCC
DNA 2: TGGTGGCTACGACGGGATT
B19: CAACGCA (DNA:RNA)
RNA: B2 RNA with U25C, G26A, U27A, G28C
DNA 1: CAATCTGAATTCCGGTCTCCC
DNA 2: TGGTGGCTACGACGGGATT
B20: UGUAUAC (DNA:RNA)
RNA: B2 RNA with G28A, G29U, C30A, A31C
DNA 1: CAATCTGAATTCCGGTCTCCC
DNA 2: TGGTGGCTACGACGGGATT
B21: UUCCAAG (DNA:RNA)
RNA: B1 RNA with G25U, A26U, G27C, U29A, U30A
DNA 1: CAATCTGAATTCCGGTCTCCC
DNA 2: TGGTGGCTACGACGGGATT
B22: AUCGUGG (DNA:RNA)
RNA: B1 RNA with G25A, A26U, G27C, C28G, U30G
DNA 1: CAATCTGAATTCCGGTCTCCC
DNA 2: TGGTGGCTACGACGGGATT
B23: CGUUUCG (DNA:RNA)
RNA: B2 RNA with U25C, G28U, G29U, A31G
DNA 1: CAATCTGAATTCCGGTCTCCC
DNA 2: TGGTGGCTACGACGGGATT
B24: CAAAACG (DNA:RNA)
RNA: B1 RNA with G25C, G27A, C28A, U29A, U30C
DNA 1: CAATCTGAATTCCGGTCTCCC
DNA 2: TGGTGGCTACGACGGGATT
B25: GAGAGGA (DNA:RNA)
RNA: B1 RNA with C28A, U29G, U30G, G31A
DNA 1: CAATCTGAATTCCGGTCTCCC
DNA 2: TGGTGGCTACGACGGGATT
B26: CGAUGAG (DNA:RNA)
RNA: B2 RNA with U25C, U27A, G28U, C30A, A31G
DNA 1: CAATCTGAATTCCGGTCTCCC
DNA 2: TGGTGGCTACGACGGGATT
B27: GGAUGAG (DNA:RNA)
RNA: B1 RNA with A26G, G27A, C28U, U29G, U30A
DNA 1: CAATCTGAATTCCGGTCTCCC
DNA 2: TGGTGGCTACGACGGGATT
B28: GUAUGAG (DNA:RNA)
RNA: B1 RNA with A26U, G27A, C28U, U29G, U30A
DNA 1: CAATCTGAATTCCGGTCTCCC
DNA 2: TGGTGGCTACGACGGGATT
B29: GAUUGAG (DNA:RNA)
RNA: B1 RNA with G27U, C28U, U29G, U30A
DNA 1: CAATCTGAATTCCGGTCTCCC
DNA 2: TGGTGGCTACGACGGGATT
B30: GAAUGAG (DNA:RNA)
RNA: B1 RNA with G27A, C28U, U29G, U30A
DNA 1: CAATCTGAATTCCGGTCTCCC
DNA 2: TGGTGGCTACGACGGGATT
B31: CUAUGAG (DNA:RNA)
RNA: B1 RNA with G25C, A26U, G27A, C28U, U29G, U30A
DNA 1: CAATCTGAATTCCGGTCTCCC
DNA 2: TGGTGGCTACGACGGGATT

Numbering of substitutions follows the chain as printed; changes in the protein carry UniProt numbers. The full ranking holds about 16,000 sequences; the median of “ka relative to ugcaugu” is about 0.096, and the highest 2% start at about 0.35. What follows is part of a selection rich in the highest values, with near analogues and random picks from the rest.

This assay addresses T1, RBFOX1 RRM RbFoxmut (Fox-RRM*). Put plainly: EMSA; HiTS-Eq, 1 nM pool, 10 min; buffer printed only for the single-RNA assays: 10 mM Tris pH 7.5, 150 mM NaCl, 3.4 mM EDTA, 0.001% NP-40, 30 C. The settings on record: tags: His6 N-terminal (pET28a); label: 5' 32P. The procedure, abridged: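 Purified wild-type or mutant RbFox RRM at increasing concentrations was equilibrated with 1 nM of 5′-radiolabelled RNA carrying 7 randomized nucleotides for 10 min in 50 µL. Unbound RNA was separated by 8% native PAGE and sequenced. Relative association constants came from read-count changes of each RNA species compared with the control reaction, normalised to the cognate motif.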
Background: In EMSA bound probe runs differently from free probe, usually more slowly.
With B1, the binding signal was 0.253 KA relative to UGCAUGU. Under B2 stands 0.136 KA relative to UGCAUGU; under B3, 0.0582 KA relative to UGCAUGU. Under B4 stands 0.0571 KA relative to UGCAUGU. For B5, the binding signal was 0.103 KA relative to UGCAUGU. On to B6, for which the binding signal is 0.205 KA relative to UGCAUGU. The figure for B7 is 0.432 KA relative to UGCAUGU; for B8 it is 0.108 KA relative to UGCAUGU. The figure for B9 is 0.225 KA relative to UGCAUGU. The figure for B10 is 0.909 KA relative to UGCAUGU; for B11 it is 1.39 KA relative to UGCAUGU; for B12 it is 0.126 KA relative to UGCAUGU. Consider B13, for which the binding signal is 0.153 KA relative to UGCAUGU. For B14, the binding signal is 0.566 KA relative to UGCAUGU. The figure for B15 is 0.23 KA relative to UGCAUGU; for B16 it is 0.12 KA relative to UGCAUGU. The figure for B17 is 0.0631 KA relative to UGCAUGU. B18: the binding signal is 0.15 KA relative to UGCAUGU. The figure for B19 is 0.161 KA relative to UGCAUGU; for B20 it is 0.114 KA relative to UGCAUGU; for B21 it is 0.0952 KA relative to UGCAUGU. The figure for B22 is 0.124 KA relative to UGCAUGU; for B23 it is 0.17 KA relative to UGCAUGU; for B24 it is 0.0837 KA relative to UGCAUGU. Take B25: the binding signal was 0.0596 KA relative to UGCAUGU. As for B26, the binding signal is 0.133 KA relative to UGCAUGU. As for B27, the binding signal was 0.225 KA relative to UGCAUGU. The figure for B28 is 0.513 KA relative to UGCAUGU; for B29 it is 0.183 KA relative to UGCAUGU. The figure for B30 is 0.983 KA relative to UGCAUGU. The figure for B31 is 0.107 KA relative to UGCAUGU.
